Inconclusive results are not listed. Calls of active or inactive are those of the source. The call rests on the fitted dose curve; in most records, active means well fitted cell-killing curve with a large enough effect; inconclusive means small, poorly fitted or top-dose-only effect, or effect the other way; inactive means flat fitted curve, though single readings scatter.
Legend:
Test in all cases: Primary qHTS to identify gynecologic anti-cancer compounds using libraries of approved drugs and bioactive compounds (AID 1345084); further: nearly all actives have a fitted effect of over 55% in size
Settings in all cases: Gynecologic cancer cell panel viability, ATPlite luminescence, 48 h; series mostly up to 57.5 µM
OV90 = tested on: OV90
Outline: (§1)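 ATP-based viability (ATPlite), 1,000 cells/well, 16 h pre-incubation, 48 h compound at 37 C, 5% CO2, 15 min RT before read.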

PA-1 = tested on: PA-1
Outline: as §1

SKOV3 = tested on: SKOV3
Outline: as §1

Tov-21-G = tested on: Tov-21-G
Outline: as §1

Tov112D = tested on: Tov112D
Outline: as §1

Measured: Potency

CN(C)c1ccc(C2O[C@@H](c3ccccc3)C[C@H](c3ccccc3)O2)cc1 (stereo partly specified)
inactive: OV90 | PA-1 | SKOV3 | Tov-21-G | Tov112D

CCC(C)(C)C1CCc2c(sc(NC(=O)c3ccc(Br)cc3)c2C#N)C1 (stereo unspecified)
inactive: OV90 | PA-1 | SKOV3 | Tov-21-G | Tov112D

CC1(C)C[C@@H]2[C@H](C1)[C@@]1(C)C[C@]13C(O)OC[C@]3(O)[C@H]2O (stereo partly specified)
inactive: OV90 | PA-1 | SKOV3 | Tov-21-G | Tov112D

COc1ccc(/C=C/C(=O)N2CCCC2)cc1
inactive: OV90 | PA-1 | SKOV3 | Tov-21-G | Tov112D

COC(=O)[C@H](O)[C@H]1C(C)(C)[C@H](OC(C)=O)[C@@]2(O)C(=O)[C@]1(C)C1CC[C@]3(C)C(CC(=O)O[C@H]3c3ccoc3)[C@]13O[C@@H]32 (stereo partly specified)
inactive: OV90 | PA-1 | SKOV3 | Tov-21-G | Tov112D

CN(C)C(=O)C(O)C(Cc1ccccc1)NC(=O)c1cc2cc(Cl)ccc2[nH]1 (stereo unspecified)
inactive: OV90 | PA-1 | SKOV3 | Tov112D

C=C1[C@H](OC(C)=O)[C@H]2[C@@H](OC(=O)c3ccccc3)[C@@H](C)C[C@]2(O)[C@@H](OC(C)=O)[C@H](C)/C=C/C(C)(C)C(=O)[C@H](OC(C)=O)[C@H]1OC(C)=O
inactive: OV90 | PA-1 | SKOV3 | Tov-21-G | Tov112D

C[C@]12CCC[C@](C)(C(=O)O)C1CCC13CC(CO)C(CCC12)C3 (stereo partly specified)
inactive: OV90 | PA-1 | SKOV3 | Tov-21-G | Tov112D

C[C@]1(OC(=O)/C=C\c2ccc(O)cc2)C[C@@H](O)[C@]2(O)C=CO[C@@H](O[C@@H]3O[C@H](CO)[C@@H](O)[C@H](O)[C@H]3O)C12 (stereo partly specified)
inactive: OV90 | PA-1 | SKOV3 | Tov-21-G | Tov112D

CCN=C1N[C@@H]2[C@@H](O)[C@H](O)[C@@H](CO)O[C@@H]2S1
inactive: OV90 | PA-1 | SKOV3 | Tov-21-G | Tov112D

COC(=O)C1(O)C(OC(C)=O)CCC2C3(CC(c4ccoc4)OC3=O)C(C)=CCC21C(=O)OC (stereo unspecified)
inactive: OV90 | PA-1 | SKOV3 | Tov-21-G | Tov112D

Cc1nc2ccccc2c(-c2ccc3c4c(ccnc24)CCO3)c1[C@H](OC(C)(C)C)C(=O)O
inactive: OV90 | PA-1 | Tov-21-G | Tov112D

O=C(OCC(O)CO[C@@H]1O[C@H](C(=O)O)[C@@H](O)[C@H](O)[C@H]1O)c1ccccc1 (stereo partly specified)
inactive: OV90 | PA-1 | SKOV3 | Tov-21-G | Tov112D

CC1=C2CC(=O)C(C)CC/C=C(\C)CC2(O)OC1=O (stereo unspecified)
inactive: OV90 | PA-1 | SKOV3 | Tov-21-G | Tov112D

O=C(NCCN1CCCC1)c1cc(-c2ccc(CN3CCOCC3)cc2)nc2ccc(F)cc12
inactive: OV90 | PA-1 | SKOV3 | Tov-21-G | Tov112D

C/C=C1/C[N+](C)([O-])C2Cc3c([nH]c4ccccc34)C(=O)CC1C2C(=O)OC (stereo unspecified)
inactive: OV90 | PA-1 | SKOV3 | Tov-21-G | Tov112D

C[C@@H]1O[C@@H](O[C@H]2[C@@H]3C=CO[C@@H](O[C@@H]4O[C@H](CO)[C@@H](O)[C@H](O)[C@H]4O)[C@@H]3[C@@]3(CO)O[C@@H]23)[C@H](O)[C@H](OC(=O)/C=C/c2ccc(O)c(O)c2)[C@H]1O
inactive: OV90 | PA-1 | Tov-21-G

CN(C)CC(c1ccc(O)cc1)C1(O)CCCCC1 (stereo unspecified)
inactive: OV90 | PA-1 | SKOV3 | Tov112D

COC(=O)c1[nH]c(=O)c2ccccc2c1-c1ccc[nH]1
inactive: OV90 | PA-1 | Tov-21-G

COC(=O)C1=CO[C@@H](O[C@@H]2O[C@H](CO)[C@@H](O)[C@H](O)[C@H]2O)[C@@H]2[C@@H](C)[C@@H](O)C(O)[C@H]12 (stereo partly specified)
inactive: OV90 | PA-1 | Tov-21-G | Tov112D

O=C(/C=C/c1ccc(O)cc1)OC[C@H]1O[C@H](O[C@@]2(CO)O[C@@H](CO)[C@H](O)[C@H]2O)[C@H](O)[C@@H](O)[C@@H]1O
inactive: OV90 | PA-1 | Tov-21-G | Tov112D

O=C1NC(=O)/C(=C/c2cccc(C(F)(F)F)c2)S1
inactive: OV90 | PA-1 | Tov-21-G | Tov112D

O=C(OC[C@H]1O[C@H](O[C@H]2CO[C@H](CO)[C@@H](O)[C@@H]2O)[C@H](O)[C@@H](O)[C@H]1O)c1ccccc1
inactive: OV90 | PA-1 | Tov-21-G | Tov112D

CC(C)C1(O)C=C2C(=O)CC3C(C)(C(=O)O)CCCC3(C)C2CC1 (stereo unspecified)
inactive: OV90 | PA-1 | Tov-21-G | Tov112D

CC(NC(=O)[C@H](Cc1ccccc1)NC(=O)OCc1ccccc1)C(=O)CF (stereo partly specified)
inactive: OV90 | PA-1 | Tov-21-G | Tov112D

OCC(O)C(c1c[nH]c2ccccc12)c1c[nH]c2ccccc12 (stereo unspecified)
inactive: OV90 | PA-1 | Tov-21-G | Tov112D

From PubChem BioAssay (NCATS)
